Reference: the supplement of paper PMC10849652
The full data set covers some 8,800 targets. This sample favours those with a hit. About 0.5% of all pairs of compound and target were hits.

Each target was assayed with CCCS(=O)(=O)Nc1ccc(F)c(C(=O)c2c[nH]c3ncc(-c4ccc(Cl)cc4)cc23)c1F [vemurafenib] (assay: log2 fold change, soluble protein after heating vs DMSO (PISA); higher = thermal stabilisation; K562 lysate, 10 uM; active = over 0.2 and 3.5 SD of the protein, either way, in both replicates (recomputed)).
In short: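 Pellets of K562 cells were dounce-homogenised in PBS pH 7.4 with 1 mM MgCl2, and the crude extract was held at 1 mg/mL protein for a 30 min treatment with 10 μM compound. Aliquots were heated for 3 min over 48°C-58°C and pooled before NP-40 was added to 0.5% at 4°C. The supernatant from 21,000xg for 90 min was quantified by TMTpro 16plex LC-MS/MS with channel sums equalised. Values are reported from duplicates as log-two fold change in thermal stability relative to solvent controls.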

Chain of UniProt Q96IV0 (Q96IV0 whole entry, looked up): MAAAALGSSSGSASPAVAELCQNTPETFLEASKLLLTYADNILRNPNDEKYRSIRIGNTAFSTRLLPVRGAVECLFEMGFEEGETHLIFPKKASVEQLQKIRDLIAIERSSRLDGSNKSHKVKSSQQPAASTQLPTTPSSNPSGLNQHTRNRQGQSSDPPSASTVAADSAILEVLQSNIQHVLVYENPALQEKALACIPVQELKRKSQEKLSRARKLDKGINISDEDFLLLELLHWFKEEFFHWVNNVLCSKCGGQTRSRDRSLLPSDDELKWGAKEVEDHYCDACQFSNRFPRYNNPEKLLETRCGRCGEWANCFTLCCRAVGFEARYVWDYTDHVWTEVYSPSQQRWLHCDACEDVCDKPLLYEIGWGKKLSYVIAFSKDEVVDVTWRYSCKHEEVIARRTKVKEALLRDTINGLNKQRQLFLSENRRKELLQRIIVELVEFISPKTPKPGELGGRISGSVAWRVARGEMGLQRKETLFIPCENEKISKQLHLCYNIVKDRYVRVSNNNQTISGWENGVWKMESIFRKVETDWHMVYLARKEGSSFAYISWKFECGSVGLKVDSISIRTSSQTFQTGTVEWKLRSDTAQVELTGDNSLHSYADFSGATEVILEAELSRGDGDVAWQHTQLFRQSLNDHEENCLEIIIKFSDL
Chain of UniProt Q9UFN0 (Q9UFN0 whole entry, looked up): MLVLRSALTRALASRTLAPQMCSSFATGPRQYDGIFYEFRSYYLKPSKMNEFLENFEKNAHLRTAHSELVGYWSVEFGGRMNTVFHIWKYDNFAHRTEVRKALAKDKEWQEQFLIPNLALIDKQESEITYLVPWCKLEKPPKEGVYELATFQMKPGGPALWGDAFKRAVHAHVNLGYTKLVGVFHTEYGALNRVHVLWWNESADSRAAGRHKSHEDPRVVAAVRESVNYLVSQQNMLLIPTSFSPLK
Chain of UniProt Q9Y5N5 (Q9Y5N5 whole entry, looked up, one chain of several): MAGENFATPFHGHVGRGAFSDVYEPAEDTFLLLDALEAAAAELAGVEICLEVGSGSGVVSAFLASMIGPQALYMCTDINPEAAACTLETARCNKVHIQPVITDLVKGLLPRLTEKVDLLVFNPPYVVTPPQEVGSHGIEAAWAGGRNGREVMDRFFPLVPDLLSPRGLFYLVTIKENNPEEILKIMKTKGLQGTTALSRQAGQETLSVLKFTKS
Chain of UniProt Q9BV86 (Q9BV86 whole entry, looked up): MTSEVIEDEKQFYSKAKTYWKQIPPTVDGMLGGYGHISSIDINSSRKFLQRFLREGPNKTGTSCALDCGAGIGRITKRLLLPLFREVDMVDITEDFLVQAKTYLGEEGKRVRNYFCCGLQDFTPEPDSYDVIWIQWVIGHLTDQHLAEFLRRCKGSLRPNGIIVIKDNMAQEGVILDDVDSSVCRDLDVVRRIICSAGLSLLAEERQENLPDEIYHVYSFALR
Chain of UniProt Q99836 (Q99836 whole entry, looked up): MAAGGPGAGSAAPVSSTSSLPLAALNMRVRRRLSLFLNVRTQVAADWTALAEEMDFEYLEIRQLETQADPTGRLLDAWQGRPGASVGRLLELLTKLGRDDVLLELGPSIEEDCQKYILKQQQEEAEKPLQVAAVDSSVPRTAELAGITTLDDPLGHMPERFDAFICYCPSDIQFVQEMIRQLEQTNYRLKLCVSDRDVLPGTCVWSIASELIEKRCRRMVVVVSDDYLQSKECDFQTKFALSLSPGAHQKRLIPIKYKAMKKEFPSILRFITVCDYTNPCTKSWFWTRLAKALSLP
Chain of UniProt Q6IBW4 (Q6IBW4 whole entry, looked up): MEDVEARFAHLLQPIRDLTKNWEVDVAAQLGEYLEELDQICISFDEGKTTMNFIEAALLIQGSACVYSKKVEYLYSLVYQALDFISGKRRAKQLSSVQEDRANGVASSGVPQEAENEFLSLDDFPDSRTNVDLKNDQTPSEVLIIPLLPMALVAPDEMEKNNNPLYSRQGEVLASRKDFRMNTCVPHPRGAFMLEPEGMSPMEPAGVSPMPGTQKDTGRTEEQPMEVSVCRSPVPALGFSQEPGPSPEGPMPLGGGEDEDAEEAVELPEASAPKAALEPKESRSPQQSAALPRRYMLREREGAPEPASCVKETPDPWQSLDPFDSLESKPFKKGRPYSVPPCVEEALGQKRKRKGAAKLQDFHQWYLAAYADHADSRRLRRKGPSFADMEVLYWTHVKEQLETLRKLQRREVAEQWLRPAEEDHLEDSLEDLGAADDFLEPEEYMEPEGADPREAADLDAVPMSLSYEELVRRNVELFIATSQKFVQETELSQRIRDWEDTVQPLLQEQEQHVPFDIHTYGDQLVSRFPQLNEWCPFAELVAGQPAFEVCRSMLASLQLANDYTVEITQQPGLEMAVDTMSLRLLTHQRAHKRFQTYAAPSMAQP
Chain of UniProt Q6GQQ9 (Q6GQQ9 whole entry, looked up): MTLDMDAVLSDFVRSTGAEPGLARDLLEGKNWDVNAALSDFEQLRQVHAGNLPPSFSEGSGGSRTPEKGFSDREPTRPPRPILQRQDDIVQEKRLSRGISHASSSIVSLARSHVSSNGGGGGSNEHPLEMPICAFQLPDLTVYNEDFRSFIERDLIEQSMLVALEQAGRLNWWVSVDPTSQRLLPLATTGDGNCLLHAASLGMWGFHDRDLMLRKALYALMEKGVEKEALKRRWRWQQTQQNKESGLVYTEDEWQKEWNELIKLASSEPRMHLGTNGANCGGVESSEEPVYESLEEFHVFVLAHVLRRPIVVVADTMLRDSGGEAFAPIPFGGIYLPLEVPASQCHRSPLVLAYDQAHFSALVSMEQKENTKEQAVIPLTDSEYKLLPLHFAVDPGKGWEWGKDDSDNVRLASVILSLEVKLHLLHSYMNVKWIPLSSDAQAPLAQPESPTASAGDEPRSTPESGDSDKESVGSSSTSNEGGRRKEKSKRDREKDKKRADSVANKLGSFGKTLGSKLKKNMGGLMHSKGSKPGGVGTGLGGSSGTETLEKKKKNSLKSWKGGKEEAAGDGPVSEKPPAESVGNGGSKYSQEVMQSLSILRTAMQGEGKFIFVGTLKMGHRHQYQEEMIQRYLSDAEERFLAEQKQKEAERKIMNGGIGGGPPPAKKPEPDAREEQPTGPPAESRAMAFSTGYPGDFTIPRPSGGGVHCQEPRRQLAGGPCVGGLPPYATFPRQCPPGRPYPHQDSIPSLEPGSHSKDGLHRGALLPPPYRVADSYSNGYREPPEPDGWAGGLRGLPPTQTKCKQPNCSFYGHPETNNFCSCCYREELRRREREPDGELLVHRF
Chain of UniProt Q9Y5A7 (Q9Y5A7 whole entry, looked up): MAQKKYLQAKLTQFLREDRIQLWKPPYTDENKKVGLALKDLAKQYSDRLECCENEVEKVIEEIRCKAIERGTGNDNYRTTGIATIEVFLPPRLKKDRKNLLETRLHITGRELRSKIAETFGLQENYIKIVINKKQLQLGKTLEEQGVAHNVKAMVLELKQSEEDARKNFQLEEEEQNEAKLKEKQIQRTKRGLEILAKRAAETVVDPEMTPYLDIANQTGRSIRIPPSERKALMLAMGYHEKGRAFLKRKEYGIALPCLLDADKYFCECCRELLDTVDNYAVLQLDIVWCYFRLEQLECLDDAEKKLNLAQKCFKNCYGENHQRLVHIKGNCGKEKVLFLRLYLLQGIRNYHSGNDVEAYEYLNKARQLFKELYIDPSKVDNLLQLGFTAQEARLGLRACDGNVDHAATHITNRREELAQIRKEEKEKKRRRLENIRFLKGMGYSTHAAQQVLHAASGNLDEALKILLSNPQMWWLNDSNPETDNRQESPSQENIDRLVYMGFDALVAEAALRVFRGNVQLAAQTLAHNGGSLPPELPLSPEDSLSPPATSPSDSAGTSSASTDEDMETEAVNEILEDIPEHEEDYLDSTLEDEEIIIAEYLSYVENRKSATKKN
Chain of UniProt O95644 (O95644 whole entry, looked up): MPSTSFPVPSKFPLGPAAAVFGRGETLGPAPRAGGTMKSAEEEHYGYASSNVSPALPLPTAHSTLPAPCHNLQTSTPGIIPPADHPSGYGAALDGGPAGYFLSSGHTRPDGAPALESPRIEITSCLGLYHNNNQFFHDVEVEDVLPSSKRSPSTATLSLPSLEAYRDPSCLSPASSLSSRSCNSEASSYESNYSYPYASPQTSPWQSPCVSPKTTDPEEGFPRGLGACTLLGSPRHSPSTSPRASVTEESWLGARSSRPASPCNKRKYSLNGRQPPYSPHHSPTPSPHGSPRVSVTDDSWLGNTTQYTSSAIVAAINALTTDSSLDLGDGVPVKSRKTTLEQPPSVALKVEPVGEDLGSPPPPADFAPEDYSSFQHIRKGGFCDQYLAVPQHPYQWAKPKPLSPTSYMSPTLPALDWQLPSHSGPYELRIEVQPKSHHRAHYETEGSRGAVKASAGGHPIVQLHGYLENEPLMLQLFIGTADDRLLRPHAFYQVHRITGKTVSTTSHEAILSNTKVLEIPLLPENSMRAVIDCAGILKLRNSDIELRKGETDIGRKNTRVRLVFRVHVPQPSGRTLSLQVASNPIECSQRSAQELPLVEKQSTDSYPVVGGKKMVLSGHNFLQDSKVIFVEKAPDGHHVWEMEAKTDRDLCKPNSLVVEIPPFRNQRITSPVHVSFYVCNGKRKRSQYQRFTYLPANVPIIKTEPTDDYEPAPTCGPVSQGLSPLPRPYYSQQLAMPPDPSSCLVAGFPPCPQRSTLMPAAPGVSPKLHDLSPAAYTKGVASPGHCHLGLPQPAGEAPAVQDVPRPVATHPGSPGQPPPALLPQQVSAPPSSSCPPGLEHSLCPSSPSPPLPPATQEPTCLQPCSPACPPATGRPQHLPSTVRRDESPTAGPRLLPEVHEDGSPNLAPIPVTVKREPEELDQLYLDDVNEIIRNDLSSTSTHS
Chain of UniProt P18440 (P18440 whole entry, looked up): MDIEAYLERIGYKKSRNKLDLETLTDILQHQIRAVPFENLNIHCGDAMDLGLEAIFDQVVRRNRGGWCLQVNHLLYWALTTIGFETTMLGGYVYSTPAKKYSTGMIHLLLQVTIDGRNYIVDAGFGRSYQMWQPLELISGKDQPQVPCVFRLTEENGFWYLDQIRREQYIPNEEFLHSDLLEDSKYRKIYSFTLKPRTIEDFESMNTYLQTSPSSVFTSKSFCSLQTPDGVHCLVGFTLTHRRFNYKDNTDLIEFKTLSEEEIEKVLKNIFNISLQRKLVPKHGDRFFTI

log2 fold change, inactive:
ORC2 (UniProt Q13416) 0.048, NIPSNAP3A (UniProt Q9UFN0) -0.005, N6AMT1 (UniProt Q9Y5N5) 0.201, OTUD7B (UniProt Q6GQQ9) 0.033, MSH2 (UniProt P43246) -0.014, MRPL53 (UniProt Q96EL3) -0.006, NFKBIE (UniProt O00221) 0.046, NCAPH2 (UniProt Q6IBW4) -0.044, MRPS18A isoform 2 (UniProt Q9NVS2) 0.073, NOB1 (UniProt Q9ULX3) -0.002, NCAPG2 (UniProt Q86XI2) 0.015, NUMB (UniProt P49757) 0.001, OARD1 (UniProt Q9Y530) -0.011, NF1 (UniProt P21359) 0.019, NTMT1 (UniProt Q9BV86) 0.023, MYD88 isoform 6 (UniProt Q99836) -0.031, NUSAP1 (UniProt Q9BXS6) 0.001, MVB12A (UniProt Q96EY5) -0.017, NAT1 (UniProt P18440) 0.04, MSH3 (UniProt P20585) -0.004, NCK1 (UniProt P16333) 0.049, NGLY1 (UniProt Q96IV0) 0.015, NOA1 (UniProt Q8NC60) 0.041, NUB1 (UniProt Q9Y5A7) -0.007, NAA30 (UniProt Q147X3) 0.001, NUDT5 (UniProt Q9UKK9) -0.019, NOSIP (UniProt Q9Y314) -0.008, MTFP1 (UniProt Q9UDX5) -0.025, NFATC1 (UniProt O95644) 0.004, MYOM1 (UniProt P52179) 0.015, MTCH2 (UniProt Q9Y6C9) 0.013, PAK1 (UniProt Q13153) -0.013, NFATC2 (UniProt Q13469) -0.029, NOC2L (UniProt Q9Y3T9) 0.04, NEK7 (UniProt Q8TDX7) 0.086
